Data as given in PubChem BioAssay (NCI).
This is part of a sample that, as a whole, favours compounds with a hit. Of some 83,000 tested, about 20% had one in any assay.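 Treatment: one concentration, 48 hours, 96-well format. Scoring: percent growth, with anything below 10 considered active.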 Unmarked numbers belong to inactive results. Calls of active or inactive are those of the source.

Columns and labels:
Assay in all cases: NCI-60 one-dose screen, 48 h (100 = growth as untreated, 0 = no growth, -100 = all killed)
Conditions in all cases: 10 µM unless noted
[1] = tested on: SK-MEL-2 melanoma
[2] = tested on: EKVX NSCLC
[3] = tested on: SN12C renal
[4] = tested on: UO-31 renal
[5] = tested on: TK-10 renal
[6] = tested on: ACHN renal
[7] = tested on: CAKI-1 renal
[8] = tested on: A498 renal
[9] = tested on: CCRF-CEM leukemia
[10] = tested on: MOLT-4 leukemia
[11] = tested on: SR leukemia
[12] = tested on: OVCAR-8 ovarian
[13] = tested on: OVCAR-5 ovarian
[14] = tested on: OVCAR-4 ovarian
[15] = tested on: SK-OV-3 ovarian
[16] = tested on: IGROV1 ovarian
[17] = tested on: OVCAR-3 ovarian
[18] = tested on: NCI/ADR-RES ovarian
[19] = tested on: HS 578T breast
[20] = tested on: RPMI-8226 leukemia

SMILES	growth [1]	growth [2]	growth [3]	growth [4]	growth [5]	growth [6]	growth [7]	growth [8]	growth [9]	growth [10]	growth [11]	growth [12]	growth [13]	growth [14]	growth [15] [%]	growth [16]	growth [17]	growth [18]	growth [19]	growth [20]
O=C(NCCNc1nccc(-n2ccc3cccnc32)n1)c1ccc(C(F)(F)F)cc1	108%	94.2%	98.7%	84%	134%	97.6%	87.6%	108%	101%	104%	105%	103%	106%	100%	99.7	103%	109%	105%		
Cc1ccc(S(=O)(=O)NCCCNc2cc(-c3cn(C(C)(C)C)nc3-c3cccc(O)c3)ccn2)cc1	70.4%	61%	64.6%	73.2%	107%	62.4%	59.7%	85.1%	52.4%	49.1%	40.6%	71.9%	78.5%	56%	85.7	61.7%	74.6%	72.4%	60%	
COc1ccc(S(=O)(=O)NCCCNc2nccc(-n3ccc4cccnc43)n2)cc1	106%	87.5%	90.9%	97.5%	105%	94.6%	69.6%	87.5%	90%	77.2%	90.7%	92.7%	100%	81.5%	119	103%	98.8%	91.1%	92.3%	
CN(C)c1oc(C2OC2c2ccccc2)nc1C#N (configuration not stated)	99.4%	102%	95.1%	77.8%	129%	94.7%	93.7%	123%	86.1%	97.7%		85.4%	89.6%	109%	79.2	90.6%	105%	100%		98.3%
O=C(NCCCNc1nccc(-n2ccc3cccnc32)n1)c1c(F)cccc1F	114%	93.4%	99.4%	92%	116%	94.6%	86.3%	103%	101%	99.2%	99.2%	107%	98.9%	94.9%	116	97.6%	109%	99.4%	103%	
Cc1ccc(-c2nc(C#N)c(S(=O)(=O)n3nc(-c4ccccc4)cc3N)o2)cc1	99.4%	99%	90.2%	92%	18.1%	25.3%	-41.1% (active)	126%	4.2% (active)	1.21% (active)		90.4%	106%	114%	94.8	101%	17.7%	94.9%	95.6%	83.4%
COP(=O)(OC)/C(=N\NS(=O)(=O)c1ccc(C)cc1)c1ccccc1	110%	97.7%	105%	92.6%	88%	101%	62.1%	92.4%	124%	103%		106%	91%		91.7		103%	95.8%	123%	109%
NC(=O)CCCN1C/C(=C\c2ccccc2)C(=O)c2ccccc21	90.4%	106%	92.4%	78.1%	95%	98.7%	90.6%	107%	110%	104%		98.4%	101%	98.9%	89.5	102%	109%	109%	99.6%	101%
CCN(CC)c1ccc(/C=C2\Oc3ccc(O)c(I)c3C2=O)cc1	62.3%	73.3%	76.9%	46.3%	74.2%	54.9%	68.4%		13.3%	16.4%	2.38% (active)	61.7%	95.1%	81.5%	79.5	40.4%	19.1%	37.9%	75.4%	32.3%
COc1ccc2cc(-c3ccc(-c4ccc(C(=N)N)cc4)s3)ccc2c1	103%	104%	99.7%	89.7%	48.1%	101%	91%	94.3%		94.3%	30.4%	101%	103%	97.3%		69.6%	-15.4% (active)	106%	105%	91%
COc1cc(-c2nc(N=Nc3c(O)[nH]c4ccc(Br)cc34)[nH]c(=O)c2C#N)cc(OC)c1OC	102%	100%	97.4%	90%	111%	101%	91.1%		94.5%	96.2%	88.2%	93.5%	101%	101%	108	101%	102%		93.8%	98.2%
COc1cccc(/C=C2\Oc3cc(OCCCN4CCCC4)ccc3C2=O)c1	107%	85.3%	85.2%	58.2%	93.3%	93%	85.5%		1.85% (active)	59.5%	-22.9% (active)	91.4%	89.1%	112%	109	73.6%	87.2%	89.1%	92.5%	61.6%
CCN(CC)c1ccc2[nH]c3c(C(N)=O)cc(=O)c(=O)c=3oc2c1	-19.4% (active)	-10.4% (active)	-4.55% (active)	-28.8% (active)	2.91% (active)	-8.77% (active)	-33.2% (active)	46.2%		1.5% (active)	5.09% (active)	0.295% (active)	15.1%	2.07% (active)	19.9	-44.4% (active)	-35.9% (active)	-0.316% (active)	2.92% (active)	-1.62% (active)
O=C(O)/C=C/C(=O)c1ccc(Cl)cc1	109%	114%	112%	90.1%	105%	106%	107%	107%					115%	116%	107	114%	105%	109%	119%	115%
Cc1ccc(-c2cc3nc(-c4ccccc4)nc(C(Cl)Cl)n3n2)cc1	26.7%	-68% (active)	55.5%	-99.7% (active)	-97.9% (active)	-99.3% (active)	-86.4% (active)	-73.8% (active)		89.3%	71.2%	-25.5% (active)	-27.2% (active)	-46% (active)		46%	-94.5% (active)	-30.7% (active)	-42.1% (active)	
COc1cc([N+](=O)[O-])c2ncccc2c1O	4.77% (active)	105%	33.7%	25.6%	89.2%	88.8%	82.9%		61.3%	119%	107%	78.5%	76.4%	104%	37	51.8%	83.1%	91.1%	-3.86% (active)	75.6%
CN1C(=O)N(C)C2C1NN=c1s/c(=C\c3cccnc3)c(=O)n12 (configuration not stated)	97.3%	89.6%	93.5%	66.5%	109%	92.3%	57.6%		79.8%	88.7%	27.3%	93.2%	93%	93.6%	85	80.8%	65.6%	78.5%	84.8%	95.4%
